# Results taken from ChEMBL document CHEMBL4513146, “CO-ADD screening of Karazin Kharkiv National University (Ukraine) compounds”.
# Potency and affinity values are given separately.
# Columns and labels:
# Staphylococcus aureus = conditions: Concentration 32 ug.mL-1;; ASSAY_TEST Inhibition of Bacterial Growth; detection method Absorption (OD600); MEDIA CAMHB; plate type 384well; NBS; CORNING #3640; time 18 hr
# Escherichia coli = conditions: Concentration 32 ug.mL-1;; ASSAY_TEST Inhibition of Bacterial Growth; detection method Absorption (OD600); MEDIA CAMHB; plate type 384well; NBS; CORNING #3640; time 18 hr
Compound,Inhibition (Staphylococcus aureus) [%],Inhibition (Escherichia coli) [%]
COc1ccc(CNC(=O)CCc2nnc3c4cc(-c5ccc(Cl)cc5)nn4ccn23)cc1OC,3.74,1.66
CCOc1ccc(-n2ccn3c(SCC(=O)Nc4ccc(F)cc4F)nnc3c2=O)cc1,5.96,2.93
O=C(CCc1nnc2c(N3CCCCC3)nc3ccccc3n12)NCc1ccccc1F,5.87,6.41
CCc1ccc(NC(=O)Cn2nc3n(Cc4ccco4)c(=O)c4sccc4n3c2=O)cc1,-4.41,-6.35
COc1ccccc1NC(=O)Cn1nc2c3c4c(sc3ncn2c1=O)CCCC4,0.74,-4.22
O=S(=O)(c1ccc2nncn2c1)N(Cc1ccccc1F)c1ccc2c(c1)OCO2,12.13,-4.11
O=C(CSc1nc2ccccc2n2cnnc12)Nc1cccc(Br)c1,-6.77,-14.46
COc1ccc(-c2cc3c4nnc(CCC(=O)NCc5cccs5)n4ccn3n2)cc1,11.44,4.51
Cc1cc(Nc2ccc(F)cc2)nc2nn(Cc3cccc(C#N)c3)c(=O)n12,-3.76,-11.43
CC(C)c1nnc2c(=O)n(CC(=O)Nc3ccc(Br)cc3)c3ccccc3n12,9.7,7.11
Cc1ccc(Sc2ccc3nn(CC(=O)Nc4ccc(Br)c(C)c4)c(=O)n3n2)cc1,8.43,-6
Cc1ccc(NC(=O)Cn2nc3c(N4CCOCC4)nccn3c2=O)cc1Cl,10.97,1.83
COc1cc(NC(=O)Cn2nc3c(SC4CCCCC4)nccn3c2=O)cc(OC)c1,0.44,-4.73
CCOc1ccc(NC(=O)Cn2nc3c(Sc4ccc(C)cc4C)nccn3c2=O)cc1,0.32,-7.3
O=C(Cn1nc2c(N3CCOCC3)nccn2c1=O)NCc1cccs1,22.65,1.24
Cc1nnc2ccc(S(=O)(=O)N(Cc3cccc(Cl)c3)c3ccc(F)cc3)cn12,3.62,-8.44
CCCCn1c(=O)c2sccc2n2c(=O)n(CC(=O)c3cccc(OC)c3)nc12,9.41,0.65

Compound,Inhibition (Staphylococcus aureus) [%],Inhibition (Escherichia coli) [%]
CCCc1nnc2c(=O)n(CC(=O)Nc3ccc(Br)cc3F)c3ccccc3n12,-16.77,-13.67
COc1cccc(-n2ccn3c(SCC(=O)Nc4cc(F)ccc4F)nnc3c2=O)c1,11.04,-6.25
CCc1ccc(N(Cc2ccccc2C)S(=O)(=O)c2cccn3c(CC)nnc23)cc1,11.1,-3.02
CCc1nnc2c(S(=O)(=O)N(Cc3cccc(F)c3)c3ccc(F)cc3)cccn12,-7.77,-5
COc1ccc(NC(=O)Cn2nc3c4cc(-c5ccc(C)cc5)nn4ccn3c2=O)cc1Cl,-6.7,-3.03
CC(C)(C)S(=O)(=O)c1ccc2nn(CC(=O)Nc3ccc(Br)cc3)c(=O)n2n1,3.67,-5.05
COc1ccc(OC)c(NC(=O)Cn2nc3ccc(-c4ccc(Cl)cc4)nn3c2=O)c1,10.25,-2.3
CN(C)c1nc2ccccc2n2c(=O)n(CC(=O)Nc3ccc4c(c3)OCO4)nc12,1.33,1.96
Cc1ccc(NC(=O)Cn2nc3c(Sc4ccccc4)nc4ccccc4n3c2=O)cc1C,-2.53,-4.65
CCCCn1c(=O)c2sccc2n2c(=O)n(CC(=O)N3CCC(Cc4ccccc4)CC3)nc12,-14.82,-3.89
COc1ccc(NC(=O)Cn2nc3c(Sc4ccccc4)nccn3c2=O)cc1Cl,-4.6,-4.12
CCOc1ccc(-n2ccn3c(SCC(=O)c4cccc(Cl)c4)nnc3c2=O)cc1,18.89,0.66
CCOC(=O)c1ccc(NC(=O)CSc2nc3ccccc3n3c(C(C)C)nnc23)cc1,-3.17,-9.79
O=S(=O)(c1cccn2cnnc12)N(Cc1ccc(F)cc1)c1ccc(F)c(F)c1,8.71,-1.75
CCc1nnc2c(S(=O)(=O)N(Cc3ccc(OC)c(F)c3)c3ccccc3)cccn12,14.47,1.05
COc1ccc(N2CCN(C(=O)Cn3nc4c(Oc5ccc(C)cc5)nccn4c3=O)CC2)cc1,4.51,-5.74
